From PubChem BioAssay (EPA / NIEHS)
Values joined by “and” are separate entries in the source; they are usually repeats but may differ in a detail not shown here. Identical values can stand only once. Results filed as inconclusive are left out. Where a structure was tested more than once in an assay, its records may differ in their call. Active and inactive are the calls of the source. How the source made its calls, unless noted: active means hit-call score of the fitted dose curve at least 0.9, where 1 is the maximum; inactive means score below 0.9.

Key:
[1] = CCTE_Padilla_ZF_144hpf_TERATOSCORE: (Legacy) CCTE's 144 Hour Post-fertilization zebrafish Assay Teratoscore, Padilla Lab (AID 2283679);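 on AC50: zebrafish embryos with chorions exposed by immersion from 6-8 hpf to 5 dpf with daily renewal; teratogenicity score from eye scoring of death hatching and malformations at 144 hpf; higher score means more developmental defects relative to DMSO baseline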
How it was run: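 Larvae scored by eye at 144 hpf for death, hatching and malformations after a day in clean Hanks'. Before that, daily-renewed exposure at 80 uM (0.4% DMSO, 26C) from roughly 6-8 hpf through 5 dpf, 4 embryos per chemical.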

[2] = CLD_ACTIN_6hr: CellzDirect (CLD) Gene Expression Assay for Baseline Control (Actin) at 6 hours (AID 2283676; active means hit-call score of the fitted dose curve at least 0.9, where 1 is the maximum;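 further: active means increased actin mRNA relative to DMSO vehicle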)
How it was run: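 Baseline actin transcript level measured by qNPA (S1 nuclease protection, chemiluminescence) in human hepatocyte cultures 6 h after chemical exposure; 0.2% DMSO vehicle as reference, cytotoxicity noted from morphology.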

[3] = read-out: Glyceraldehyde-3-phosphate dehydrogenase (Homo sapiens) (UniProt P04406); test: CLD_GAPDH_6hr: CellzDirect (CLD) Gene Expression Assay for Baseline Control (Glyceraldehyde 3-phosphate dehydrogenase) at 6 hours (AID 2283681; active means hit-call score of the fitted dose curve at least 0.9, where 1 is the maximum;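 further: active means increased signal relative to DMSO vehicle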)
How it was run: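 GAPDH baseline-control readout from qNPA (S1 nuclease digestion, probe hybridization, chemiluminescence) in lysates of cultured human hepatocytes harvested 6 h post-dosing. Chemicals tested at multiple concentrations versus 0.2% DMSO vehicle; microscopy-based cytotoxicity flagged yes/no.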

[4] = read-out: xenobiotic metabolism (CYP1A2), CYP1A2 (gene 1544); test: CLD_CYP1A2_24hr: CellzDirect (CLD) Gene Expression Assay for xenobiotic metabolism (CYP1A2) at 24 hours (AID 2283683; active means hit-call score of the fitted dose curve at least 0.9, where 1 is the maximum)
How it was run: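 CYP1A2 mRNA induction measured by quantitative nuclease protection (chemiluminescent) in human primary hepatocytes 24 h after multi-concentration chemical dosing with daily fresh solutions. DMSO (0.2%) baseline; positive-direction fitting; morphology-based cytotoxicity noted.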

[5] = read-out: Cytochrome P450 2B6 (Homo sapiens) (UniProt P20813); test: CLD_CYP2B6_6hr: CellzDirect (CLD) Gene Expression Assay for xenobiotic metabolism (CYP2B6) at 6 hours (AID 2283677; active means hit-call score of the fitted dose curve at least 0.9, where 1 is the maximum;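 further: actives raise CYP2B6 transcript above DMSO baseline so AC50 marks an inducer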)
Description: CLD_6hr is a cell-based, multiplexed-readout assay that uses hepatocyte, a human liver primary cell, with measurements taken at 6 hours after chemical dosing in a 96-well plate.CLD_CYP2B6_6hr is one of 16 assay component(s) measured or calculated from the CLD_6hr assay. It is designed to make measurements of mRNA induction, a form of inducible reporter, as detected with chemiluminescence signals by Quantitative Nuclease Protection Assay (qNPA) technology.Data from the assay component CLD_CYP2B6_6hr was analyzed at the endpoint, CLD_CYP2B6_6hr, in the positive analysis fitting direction relative to DMSO as the negative control and baseline of activity. Using a type of inducible reporter, gain-of-signal activity can be used to understand changes in the reporter gene as they relate to the gene CYP2B6. Furthermore, this assay endpoint can be referred to as a primary readout. To generalize the intended target to other relatable targets, this assay endpoint is annotated to the cyp intended target family, where subfamily is xenobiotic metabolism.
Human hepatocyte cultures were treated daily for two consecutive days with fresh dosing solutions containing appropriate concentrations of the 320 ToxCast chemicals (chemical identities were blinded to CellzDirect and other ToxCast collaborators), vehicle control (0.2% DMSO), and positive control inducers as summarized in Table 1. […] These replicate data, coupled with internal replicates designed within the blinded ToxCast chemical library, provided additional data to evaluate interindividual differences between hepatocyte preparations and their potential impact on chemical profiles.Cell morphology and integrity were evaluated using phase-contrast microscopy as an indicator of hepatocyte cell health (Tyson & Green, 1987). Cultures for each treatment group (i.e., media, vehicle [0.2% DMSO], positive control inducers [multiple concentrations], and the ToxCast chemicals [multiple concentrations]) were observed and cell morphology was assessed relative to vehicle control cultures at each harvest time point (0, 6, 24, or 48 h). […] Images were evaluated at the conclusion of the study to assess changes in cell integrity and account for the effects of chemical exposure on uncharacteristic changes in concentration-dependent gene expression profiles. […]

[6] = read-out: Cytochrome P450 3A4 (Homo sapiens) (UniProt P08684); test: CLD_CYP3A4_6hr: CellzDirect (CLD) Gene Expression Assay for xenobiotic metabolism (CYP3A4) at 6 hours (AID 2283680; active means hit-call score of the fitted dose curve at least 0.9, where 1 is the maximum)
How it was run: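 CYP3A4 mRNA induction, 6 h after dosing of cultured primary human hepatocytes from two donors, read by quantitative nuclease protection (qNPA, chemiluminescence). Vehicle 0.2% DMSO as baseline; morphology-based cytotoxicity annotated yes/no.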

[7] = read-out: HMG-CoA synthase (HMGCS2), HMGCS2 (gene 3158); test: CLD_HMGCS2_6hr: CellzDirect (CLD) Gene Expression Assay for HMG-CoA synthase (HMGCS2) at 6 hours (AID 2283682; active means hit-call score of the fitted dose curve at least 0.9, where 1 is the maximum;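 further: actives raise HMGCS2 transcript above the 0.2% DMSO vehicle baseline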)
How it was run: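 HMGCS2 transcript induction read by quantitative nuclease protection with chemiluminescence, 6 h after dosing of primary human hepatocytes. Baseline was 0.2% DMSO vehicle; phase-contrast morphology gave a yes/no cytotoxicity annotation.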

[8] = read-out: ABC Transporter (ABCB11), ABCB11 (gene 8647); test: CLD_ABCB11_24hr: CellzDirect (CLD) Gene Expression Assay for ABC Transporter (ABCB11) at 24 hours (AID 2283674)
How it was run: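 ABCB11 transcript was quantified by qNPA chemiluminescence in cultured human liver hepatocytes 24 hours after dosing. Fresh dosing solutions were applied on consecutive days, against a 0.2% DMSO vehicle. Cytotoxicity was noted by phase-contrast morphology.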

[9] = read-out: ABC Transporter (ABCB11), ABCB11 (gene 8647); test: CLD_ABCB11_6hr: CellzDirect (CLD) Gene Expression Assay for ABC Transporter (ABCB11) at 6 hours (AID 2283675; active means hit-call score of the fitted dose curve at least 0.9, where 1 is the maximum;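 further: hits raise ABCB11 mRNA level so AC50 marks induction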)
Description: (§1) CLD_6hr is a cell-based, multiplexed-readout assay that uses hepatocyte, a human liver primary cell, with measurements taken at 6 hours after chemical dosing in a 96-well plate.CLD_ABCB11_6hr is one of 16 assay component(s) measured or calculated from the CLD_6hr assay. It is designed to make measurements of mRNA induction, a form of inducible reporter, as detected with chemiluminescence signals by Quantitative Nuclease Protection Assay (qNPA) technology.Data from the assay component CLD_ABCB11_6hr was analyzed at the endpoint, CLD_ABCB11_6hr, in the positive analysis fitting direction relative to DMSO as the negative control and baseline of activity. […] Furthermore, this assay endpoint can be referred to as a primary readout. […]
(§2) Human hepatocyte cultures were treated daily for two consecutive days with fresh dosing solutions containing appropriate concentrations of the 320 ToxCast chemicals (chemical identities were blinded to CellzDirect and other ToxCast collaborators), vehicle control (0.2% DMSO), and positive control inducers as summarized in Table 1. […] Cultures for each treatment group (i.e., media, vehicle [0.2% DMSO], positive control inducers [multiple concentrations], and the ToxCast chemicals [multiple concentrations]) were observed and cell morphology was assessed relative to vehicle control cultures at each harvest time point (0, 6, 24, or 48 h). […]

[10] = read-out: Cytochrome P450 2C19 (Homo sapiens) (UniProt P33261); test: CLD_CYP2C19_6hr: CellzDirect (CLD) Gene Expression Assay for xenobiotic metabolism (CYP2C19) at 6 hours (AID 2283678; active means hit-call score of the fitted dose curve at least 0.9, where 1 is the maximum)
Description: as §1, with “plate.CLD_CYP2C19_6hr” for “plate.CLD_ABCB11_6hr”, “CLD_CYP2C19_6hr” for “CLD_ABCB11_6hr”, “CLD_CYP2C19_6hr,” for “CLD_ABCB11_6hr,”
as §2

Chain of Glyceraldehyde-3-phosphate dehydrogenase (Homo sapiens) (P04406 whole entry, looked up): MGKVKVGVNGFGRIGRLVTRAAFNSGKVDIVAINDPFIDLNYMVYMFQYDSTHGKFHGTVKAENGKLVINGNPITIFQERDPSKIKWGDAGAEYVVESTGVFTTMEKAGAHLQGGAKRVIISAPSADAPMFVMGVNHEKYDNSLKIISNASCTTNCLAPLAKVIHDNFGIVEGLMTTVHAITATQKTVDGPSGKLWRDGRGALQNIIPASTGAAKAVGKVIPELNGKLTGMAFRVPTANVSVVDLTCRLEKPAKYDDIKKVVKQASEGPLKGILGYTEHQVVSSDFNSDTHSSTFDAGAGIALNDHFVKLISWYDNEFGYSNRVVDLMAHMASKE
Chain of Cytochrome P450 3A4 (Homo sapiens) (P08684 whole entry, looked up): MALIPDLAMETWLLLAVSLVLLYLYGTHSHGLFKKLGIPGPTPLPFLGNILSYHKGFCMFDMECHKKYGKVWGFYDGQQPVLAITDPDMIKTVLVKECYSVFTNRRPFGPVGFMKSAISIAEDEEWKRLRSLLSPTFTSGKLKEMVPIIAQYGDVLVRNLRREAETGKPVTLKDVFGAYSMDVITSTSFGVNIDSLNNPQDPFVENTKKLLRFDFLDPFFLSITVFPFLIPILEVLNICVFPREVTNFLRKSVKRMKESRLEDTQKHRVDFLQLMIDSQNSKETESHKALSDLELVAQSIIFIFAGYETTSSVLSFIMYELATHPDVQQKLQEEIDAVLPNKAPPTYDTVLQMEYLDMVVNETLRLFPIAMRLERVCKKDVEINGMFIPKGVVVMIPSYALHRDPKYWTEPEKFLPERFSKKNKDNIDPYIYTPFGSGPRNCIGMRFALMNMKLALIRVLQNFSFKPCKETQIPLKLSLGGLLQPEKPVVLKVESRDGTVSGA
Chain of Cytochrome P450 2C19 (Homo sapiens) (P33261 whole entry, looked up): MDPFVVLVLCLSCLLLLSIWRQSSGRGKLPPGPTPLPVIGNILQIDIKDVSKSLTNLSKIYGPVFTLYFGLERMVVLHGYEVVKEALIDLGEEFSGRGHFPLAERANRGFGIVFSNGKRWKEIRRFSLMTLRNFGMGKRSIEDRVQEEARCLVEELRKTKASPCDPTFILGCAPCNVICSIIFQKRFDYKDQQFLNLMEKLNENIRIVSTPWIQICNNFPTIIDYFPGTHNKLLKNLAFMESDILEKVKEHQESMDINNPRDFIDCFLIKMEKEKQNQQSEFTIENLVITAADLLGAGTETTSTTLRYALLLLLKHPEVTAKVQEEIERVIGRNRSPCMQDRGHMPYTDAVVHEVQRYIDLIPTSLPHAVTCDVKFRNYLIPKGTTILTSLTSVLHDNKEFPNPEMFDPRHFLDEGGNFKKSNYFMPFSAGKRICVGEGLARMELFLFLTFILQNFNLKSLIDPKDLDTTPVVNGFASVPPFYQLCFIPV

## CCCCCCCCCc1ccc(O)cc1
[1]
  AC50: 61.4 µM (active)

## CCC(C)(c1ccc(O)cc1)c1ccc(O)cc1
[1]
  AC50: 15.5 µM (active) and 1.34 µM (active)

## Cc1cc2c3c(c1)C(c1ccccc1)=N[C@@H](NC(=O)c1ccncc1)C(=O)N3CC2
[1]
  AC50: 54.4 µM (active)

## Cc1ccccc1CO[C@@H]1C[C@@]2(C(C)C)CC[C@]1(C)O2
[2]
  outcome: inactive
[1]
  AC50: 73.1 µM (active)
[3]
  outcome: inactive
[4]
  AC50: 16.5 µM (active)

## Cc1cc(O)ccc1Cl
[1]
  AC50: 112 µM (active)

## C[C@]12CCC(=O)C=C1CC[C@@H]1[C@@H]2CC[C@@]2(C)[C@H]1CC[C@]2(C)O
[1]
  AC50: 24.4 µM (active)

## Oc1ccc(Cl)cc1Cl
[1]
  AC50: 56.6 µM (active)

## CC(c1ccc(O)cc1)(c1ccc(O)cc1)c1ccc(O)cc1
[1]
  outcome: inactive

## CN(C)c1nc(=O)n(C2CCCCC2)c(=O)n1C
[2]
  outcome: inactive
[5]
  outcome: inactive
[1]
  outcome: inactive
[6]
  outcome: inactive
[3]
  outcome: inactive
[7]
  outcome: inactive
[4]
  outcome: inactive

## CCCCCCCCOC(=O)c1ccccc1C(=O)OCCCCCCCC
[1]
  outcome: inactive

## CC(C)(O)C(=O)Nc1ccc([N+](=O)[O-])c(C(F)(F)F)c1
[1]
  AC50: 31.4 µM (active)

## Oc1ccc(C(c2ccc(O)cc2)(C(F)(F)F)C(F)(F)F)cc1
[1]
  AC50: 18.1 µM (active)

## C1CC2OC2CC1C1CO1 (stereo not given)
[1]
  AC50: 77.8 µM (active)

## CCSC(=O)N(CC)C1CCCCC1
[8]
  outcome: inactive
[9]
  outcome: inactive
[2]
  outcome: inactive
[5]
  AC50: 3.97 µM (active)
[10]
  outcome: inactive
[1]
  outcome: inactive
[6]
  outcome: inactive
[4]
  outcome: inactive

## CC#Cc1cc(C)nc(Nc2ccccc2)n1
[1]
  AC50: 33.4 µM (active)

## O=C(NC(=O)c1cc(F)c(F)cc1Cl)Nc1cc(F)ccc1N1CCC(C(=O)O)CC1
[1]
  AC50: 31 µM (active)

## O=S(=O)(O)C(F)(F)C(F)(F)C(F)(F)C(F)(F)C(F)(F)C(F)(F)F
[1]
  AC50: 123 µM (active)

## Clc1ccc(C(c2ccccc2Cl)C(Cl)(Cl)Cl)cc1 (stereo not given)
[1]
  AC50: 16.1 µM (active)

## CCC(C)(CC)c1cc(NC(=O)c2c(OC)cccc2OC)on1
[9]
  outcome: inactive
[2]
  outcome: inactive
[5]
  AC50: 0.116 µM (active)
[1]
  AC50: 58.2 µM (active)
[6]
  AC50: 0.0356 µM (active)
[3]
  outcome: inactive
[4]
  AC50: 8.57 µM (active)

## O=C(O)C(F)(F)C(F)(F)C(F)(F)C(F)(F)C(F)(F)C(F)(F)C(F)(F)C(F)(F)C(F)(F)F
[1]
  AC50: 60.2 µM (active)

## CCNc1nc(NC(C)C)nc(SC)n1
[2]
  outcome: inactive
[5]
  AC50: 1 µM (active)
[10]
  outcome: inactive
[1]
  AC50: 149 µM (active)
[6]
  AC50: 1.79 µM (active)
[3]
  outcome: inactive
[7]
  outcome: inactive
[4]
  AC50: 1.29 µM (active)

## CC1=C2C[C@H]3[C@@H](CC=C4C[C@@H](O)CC[C@@]43C)[C@@H]2CC[C@]12O[C@@H]1C[C@H](C)CN[C@H]1[C@H]2C
[1]
  AC50: 0.115 µM (active)

## c1ccc(-c2ccccc2)cc1
[1]
  AC50: 4.5 µM (active)
  outcome: inactive

## ClC1=C(Cl)[C@]2(Cl)[C@@H]3[C@H]4C[C@H]([C@@H]5O[C@H]45)[C@@H]3[C@@]1(Cl)C2(Cl)Cl
[1]
  AC50: 0.00973 µM (active)

## O=C(O)C(F)(F)C(F)(F)C(F)(F)C(F)(F)C(F)(F)C(F)(F)C(F)(F)C(F)(F)F
[1]
  AC50: 53.7 µM (active)

## CCCCCCCCCC[N+](C)(C)CCCCCCCCCC
[1]
  AC50: 4.53 µM (active)

## COS(=O)(=O)OC
[1]
  outcome: inactive

## CCOC(=O)C(O)(c1ccc(Cl)cc1)c1ccc(Cl)cc1
[1]
  AC50: 1.71 µM (active)

## NS(=O)(=O)C(F)(F)C(F)(F)C(F)(F)C(F)(F)C(F)(F)C(F)(F)C(F)(F)C(F)(F)F
[1]
  AC50: 0.45 µM (active)

## CCC(C)c1cc([N+](=O)[O-])cc([N+](=O)[O-])c1O (stereo not given)
[1]
  AC50: 0.167 µM (active)

## c1cc2ccc3cccc4ccc(c1)c2c34
[1]
  AC50: 13.5 µM (active)

## COc1ccc(O)c(C(C)(C)C)c1
[1]
  AC50: 57.8 µM (active)

## CO/C=C(/C(=O)OC)c1ccccc1COc1cccc(C(F)(F)F)n1
[1]
  AC50: 0.168 µM (active)

## CCOP(=S)(OCC)SCSC(C)(C)C
[1]
  AC50: 56.3 µM (active)

## O=NN(c1ccccc1)c1ccccc1
[1]
  AC50: 53.4 µM (active)

## CCC(=O)O[C@H]1CC[C@H]2[C@@H]3CCC4=CC(=O)CC[C@]4(C)[C@H]3CC[C@]12C
[1]
  AC50: 79.4 µM (active)

## CC(C)(c1ccccc1)c1ccc(O)cc1
[1]
  AC50: 4.83 µM (active)

## Nc1ccc(-c2ccc(N)cc2)cc1
[1]
  AC50: 33 µM (active)

## ClC1=C(Cl)[C@]2(Cl)[C@@H]3[C@@H]4C[C@@H]([C@H]5O[C@@H]45)[C@@H]3[C@@]1(Cl)C2(Cl)Cl
[1]
  AC50: 0.345 µM (active)

## CN(C)CCO
[1]
  outcome: inactive

## ClC1=C(Cl)[C@]2(Cl)[C@@H]3[C@@H](Cl)[C@H]4O[C@H]4[C@@H]3C1(Cl)C2(Cl)Cl
[1]
  AC50: 0.547 µM (active)

## Oc1c(Cl)c(Cl)c(Cl)c(Cl)c1Cl
[1]
  AC50: 0.806 µM (active)

## ClC(Cl)=C(c1ccc(Cl)cc1)c1ccc(Cl)cc1
[1]
  AC50: 8.32 µM (active)

## C[C@]12CCC(=O)C=C1CC[C@@H]1[C@@H]2CC[C@]2(C)C(=O)CC[C@@H]12
[1]
  AC50: 31.8 µM (active)

## CCCN(CCC)N=O
[1]
  outcome: inactive
